# Reference: PubChem BioAssay (NCI)
# This is part of a sample that, as a whole, favours compounds with a hit. Of some 83,000 tested, about 20% had one in any assay.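 Assay: single dose, 48 h. Readout: percent growth (0 = no net growth; negative = cell death). Active: <10.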 A number with no mark means an inactive call. Activity calls are given as the source filed them.
# System: SNB-19 CNS
# Assay: NCI-60 one-dose screen, 48 h (100 = growth as untreated, 0 = no growth, -100 = all killed)
# Settings: 10 µM unless noted
row,SMILES,growth
1,COc1ccccc1N1CCN(CC(O)COc2c(Br)c(Br)c(Br)c3c2OC(C)(C)C3)CC1 (stereo not drawn),60.8%
2,CC(=O)N[C@@H](CNC(=O)c1cc(NC(=O)c2cc(NC(=O)c3cc(NC(=O)c4nccn4C)cn3C)cn2C)cn1C)CC(=O)Nc1cn(C)c(C(=O)Nc2cc(C(=O)Nc3cc(C(=O)Nc4cc(C(=O)NCCCN(C)CCCNC(=O)c5cccc(C(=O)O)c5)n(C)c4)n(C)c3)n(C)c2)n1,86.3%
3,O=[N+]([O-])c1ccc(NS(=O)(=O)c2cc(Cl)ccc2Cl)c2ccccc12,60.1%
4,CN1CCN(C(=O)/C=C/c2ccc([N+](=O)[O-])o2)CC1,98%
5,CCn1cc(/C=C2\Oc3cc(OCC#N)ccc3C2=O)c2cc(OC)ccc21,29.8%
6,S=c1ssnc1-c1ccccn1,47.8%
7,COc1ccc2c(c1)nnc1c3cccnc3[nH]c21,11.5%
8,COc1cccc(/C=N/C(=S)NC2(C)C3CCC(C3)C2(C)C)c1O (stereo not drawn),82.9%
9,CC1(C)Cc2c(Br)c(Br)c(Br)c(OCC(O)CN3CCN(c4ccccn4)CC3)c2O1 (stereo not drawn),101%
10,O=C1OC(c2ccc(-c3ccccc3)cc2)=C/C1=C/C=C/c1ccccc1,99.1%
11,CCCCCn1ncc(-c2c(O)c(O)cc3c(O)c(-c4c(C)cc5c(-c6cnn(CCCCC)n6)c(O)c(O)cc5c4O)c(C)cc23)n1,22%
12,CCC1S/C(=N\N=C(/C)c2cc3ccccc3o2)N(c2ccccc2)C1=O (stereo not drawn),100%
13,CS(=O)(=O)OCC(COS(C)(=O)=O)C(c1ccccc1)c1ccccc1,105%
14,CC(=O)c1cc2c(N)c(C(=O)Nc3cccc(Cl)c3)sc2nc1C,91.3%
15,ClC1c2ccccc2CCc2ccccc21,111%
16,CCOC(=O)C(C)(CSSCC(C)(NC(=O)c1ccc2ccccc2c1)C(=O)OCC)NC(=O)c1ccc2ccccc2c1 (stereo not drawn),86%
17,COc1ccccc1S(=O)(=O)Nc1ccc2c3c(cc(-c4ccoc4)nc13)C(=O)N2C,75.9%
18,CN1CCN(Cn2nc(-c3cc(Cl)cc(Cl)c3Cl)n(/N=C/c3ccc(Cl)cc3)c2=S)CC1,96.6%
19,Cc1ccn2cc(Cc3cc(=O)oc4c3ccc3ccccc34)c(=O)nc2c1,103%
20,C=C1C(=O)O[C@H]2[C@H]1CC/C(COC(=O)c1ccc(Br)cc1)=C\CC[C@@]1(C)O[C@@H]21,24%

row,SMILES,growth
1,COc1cc2ncnc(Oc3ccc(NC(=O)Nc4ccc(CN5CCOCC5)c(C(F)(F)F)c4)c4ccccc34)c2cc1OC,55.2%
2,Cc1cccc(NC(=O)CCc2ccc(N3C(N)=NC(N)=NC3(C)C)cc2)c1,37%
3,CN(C)c1ncc(C#Cc2c(F)cccc2F)c2ccccc12,88.8%
4,O=C(NC(=S)Nc1ccc(Cl)cc1)c1ccccc1,105%
5,COc1cc2nc(C(=O)N3CCCCC3)cc(Nc3ccccc3)c2cc1OC,104%
6,Oc1ccc(O)c(-[n+]2ccccc2)c1,100%
7,COc1cc2c(/C=C3/C(=O)Nc4ccc(O)cc43)c(Cl)n(Cc3cc(OC)c(OC)c(OC)c3)c2cc1C,20.2%
8,N#Cc1c(N)nc2c(c1N)C(c1ccc(Cl)cc1)C1=C(CCCC1=O)N2c1sc2c(c1C#N)CCCC2 (stereo not drawn),92.4%
9,COc1ccc2c(c1)nnn1c3ncccc3c(N=O)c21,-4.29% (active)
10,COc1cc(NC(C)CCCN2C(=O)c3ccccc3C2=O)c2nc(C)ccc2c1OC (stereo not drawn),99.7%
11,O=C(Nc1ccc(F)cc1)Nc1ccc(Cl)c([N+](=O)[O-])c1,21.5%
12,COc1cc(/C=C/C(=O)c2c(C)n([O-])c3cc(C)c(C)cc3[n+]2=O)cc(OC)c1OC,60.5%
13,CCC1S/C(=N\N=C(/C)c2cccs2)N(c2ccccc2)C1=O (stereo not drawn),114%
14,O=C(Nc1cccc([N+](=O)[O-])c1)c1ccc2ccccc2c1O,67.6%
15,CC(C)(C)OC(=O)N1CCN(CCn2cc(C(F)(F)F)c3c(Cl)ncnc32)CC1,37.3%
16,COc1cc(NC(C)CCCN2C(=O)c3ccccc3C2=O)c2ncccc2c1OC (stereo not drawn),94.1%
17,CSc1nc(N)nc2c1ncn2C,110%
18,O=C1C(SCCO)=C(SCCO)C(=O)N1c1ccc(-c2ccccc2)cc1,106%
19,OCc1cnccc1NC12CC3CC(CC(C3)C1)C2,101%

# System: U251 CNS
# Assay: as above
# Settings: 10 µM unless noted
row,SMILES,growth
1,COc1ccccc1N1CCN(CC(O)COc2c(Br)c(Br)c(Br)c3c2OC(C)(C)C3)CC1 (stereo not drawn),52.7%
2,CC(=O)N[C@@H](CNC(=O)c1cc(NC(=O)c2cc(NC(=O)c3cc(NC(=O)c4nccn4C)cn3C)cn2C)cn1C)CC(=O)Nc1cn(C)c(C(=O)Nc2cc(C(=O)Nc3cc(C(=O)Nc4cc(C(=O)NCCCN(C)CCCNC(=O)c5cccc(C(=O)O)c5)n(C)c4)n(C)c3)n(C)c2)n1,64%
3,O=[N+]([O-])c1ccc(NS(=O)(=O)c2cc(Cl)ccc2Cl)c2ccccc12,67.1%
4,CN1CCN(C(=O)/C=C/c2ccc([N+](=O)[O-])o2)CC1,90%
5,CCn1cc(/C=C2\Oc3cc(OCC#N)ccc3C2=O)c2cc(OC)ccc21,24.2%
6,S=c1ssnc1-c1ccccn1,28.9%
7,COc1ccc2c(c1)nnc1c3cccnc3[nH]c21,-4.49% (active)
8,COc1cccc(/C=N/C(=S)NC2(C)C3CCC(C3)C2(C)C)c1O (stereo not drawn),48.7%
9,CC1(C)Cc2c(Br)c(Br)c(Br)c(OCC(O)CN3CCN(c4ccccn4)CC3)c2O1 (stereo not drawn),82.3%
10,O=C1OC(c2ccc(-c3ccccc3)cc2)=C/C1=C/C=C/c1ccccc1,100%
11,CCCCCn1ncc(-c2c(O)c(O)cc3c(O)c(-c4c(C)cc5c(-c6cnn(CCCCC)n6)c(O)c(O)cc5c4O)c(C)cc23)n1,-33.3% (active)
12,CCC1S/C(=N\N=C(/C)c2cc3ccccc3o2)N(c2ccccc2)C1=O (stereo not drawn),96.7%
13,CS(=O)(=O)OCC(COS(C)(=O)=O)C(c1ccccc1)c1ccccc1,107%
14,CC(=O)c1cc2c(N)c(C(=O)Nc3cccc(Cl)c3)sc2nc1C,91.4%
15,ClC1c2ccccc2CCc2ccccc21,96.6%
16,CCOC(=O)C(C)(CSSCC(C)(NC(=O)c1ccc2ccccc2c1)C(=O)OCC)NC(=O)c1ccc2ccccc2c1 (stereo not drawn),94.8%
17,COc1ccccc1S(=O)(=O)Nc1ccc2c3c(cc(-c4ccoc4)nc13)C(=O)N2C,77.9%
18,CN1CCN(Cn2nc(-c3cc(Cl)cc(Cl)c3Cl)n(/N=C/c3ccc(Cl)cc3)c2=S)CC1,93.1%
19,Cc1ccn2cc(Cc3cc(=O)oc4c3ccc3ccccc34)c(=O)nc2c1,102%
20,C=C1C(=O)O[C@H]2[C@H]1CC/C(COC(=O)c1ccc(Br)cc1)=C\CC[C@@]1(C)O[C@@H]21,4.28% (active)

row,SMILES,growth
1,COc1cc2ncnc(Oc3ccc(NC(=O)Nc4ccc(CN5CCOCC5)c(C(F)(F)F)c4)c4ccccc34)c2cc1OC,42.6%
2,Cc1cccc(NC(=O)CCc2ccc(N3C(N)=NC(N)=NC3(C)C)cc2)c1,36.9%
3,CN(C)c1ncc(C#Cc2c(F)cccc2F)c2ccccc12,80%
4,O=C(NC(=S)Nc1ccc(Cl)cc1)c1ccccc1,96.4%
5,COc1cc2nc(C(=O)N3CCCCC3)cc(Nc3ccccc3)c2cc1OC,102%
6,Oc1ccc(O)c(-[n+]2ccccc2)c1,97.1%
7,COc1cc2c(/C=C3/C(=O)Nc4ccc(O)cc43)c(Cl)n(Cc3cc(OC)c(OC)c(OC)c3)c2cc1C,32.2%
8,N#Cc1c(N)nc2c(c1N)C(c1ccc(Cl)cc1)C1=C(CCCC1=O)N2c1sc2c(c1C#N)CCCC2 (stereo not drawn),99.7%
9,COc1ccc2c(c1)nnn1c3ncccc3c(N=O)c21,-64.4% (active)
10,COc1cc(NC(C)CCCN2C(=O)c3ccccc3C2=O)c2nc(C)ccc2c1OC (stereo not drawn),94.2%
11,O=C(Nc1ccc(F)cc1)Nc1ccc(Cl)c([N+](=O)[O-])c1,15.5%
12,COc1cc(/C=C/C(=O)c2c(C)n([O-])c3cc(C)c(C)cc3[n+]2=O)cc(OC)c1OC,45.8%
13,CCC1S/C(=N\N=C(/C)c2cccs2)N(c2ccccc2)C1=O (stereo not drawn),105%
14,O=C(Nc1cccc([N+](=O)[O-])c1)c1ccc2ccccc2c1O,49.4%
15,CC(C)(C)OC(=O)N1CCN(CCn2cc(C(F)(F)F)c3c(Cl)ncnc32)CC1,17.3%
16,COc1cc(NC(C)CCCN2C(=O)c3ccccc3C2=O)c2ncccc2c1OC (stereo not drawn),107%
17,CSc1nc(N)nc2c1ncn2C,95.4%
18,O=C1C(SCCO)=C(SCCO)C(=O)N1c1ccc(-c2ccccc2)cc1,60.2%
19,OCc1cnccc1NC12CC3CC(CC(C3)C1)C2,98.9%
